The values below come from the supplement of paper PMC6555819.

Experiment in all cases: PBM binding z-score (relative to random genomic background probes); higher = stronger binding; sequences stand for … in GC…GCGATTGACAGCGTAGAATGAAGG
Test [1] has as its system FXR:RXRa (NR concentration 270 nM, RXRa partner concentration 90 nM). The gist of the method:
(§1)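 Each nuclear receptor dimer, without ligand, was incubated for 1 h on custom Agilent 4×180K protein-binding microarrays. Binding was detected with antibodies against each partner (one per run), and scanned fluorescence was regression-normalized. The binding z-scores are referenced to random human genomic background probes.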

Test [2] has as its system LXRa:RXRa (NR concentration 270 nM, RXRa partner concentration 90 nM). A digest of the protocol:
as §1

Test [3] relates to LXRa homodimer (NR concentration 270 nM). The gist of the method:
as §1

The subject of test [4] is LXRb:RXRa (NR concentration 270 nM, RXRa partner concentration 90 nM). A digest of the protocol: as §1
The test system of test [5] is LXRb homodimer (NR concentration 270 nM). A digest of the protocol:
as §1

For test [6], the system named is PPARa:RXRa (NR concentration 270 nM, RXRa partner concentration 90 nM). The gist of the method: as §1
The subject of test [7] is PPARg:RXRa (NR concentration 180 nM, RXRa partner concentration 90 nM). The gist of the method: as §1
Test [8] concerns PPARg:RXRa 270nM:90nM, anti-RXR (NR concentration 270 nM, RXRa partner concentration 90 nM). A digest of the protocol: as §1
The test system of test [9] is PPARg:RXRa 30nM:10nM, anti-RXR (NR concentration 30 nM, RXRa partner concentration 10 nM). The gist of the method: as §1
In test [10] the test system is PPARg:RXRa 90nM:30nM, anti-RXR (NR concentration 90 nM, RXRa partner concentration 30 nM). A digest of the protocol: as §1
Test [11] has as its system PPARg:RXRa DBDmut IVT, anti-RXR (DBD mutation: RXRa K156A/R161A, NR concentration 270 nM, RXRa partner concentration 90 nM). The gist of the method:
as §1

In test [12] the test system is PPARg:RXRa IVT, anti-PPARg (NR concentration 270 nM, RXRa partner concentration 90 nM). A digest of the protocol:
as §1

The test system of test [13] is PPARg DBDmut:RXRa IVT, anti-PPARg (DBD mutation: PPARg1 K132A/R137A, NR concentration 270 nM, RXRa partner concentration 90 nM). A digest of the protocol:
as §1

The subject of test [14] is PPARg DBDmut IVT, anti-PPARg (DBD mutation: PPARg1 K132A/R137A, NR concentration 270 nM). The gist of the method:
as §1

For test [15], the system named is PPARg homodimer (NR concentration 180 nM). A digest of the protocol: as §1
The test system of test [16] is PXR:RXRa (NR concentration 270 nM, RXRa partner concentration 90 nM). The gist of the method:
as §1

In test [17] the test system is PXR homodimer (NR concentration 270 nM). A digest of the protocol: as §1
The test system of test [18] is RARa:RXR (NR concentration 270 nM, RXRa partner concentration 90 nM). The gist of the method:
as §1

Test [19] concerns RARa homodimer (NR concentration 270 nM). The gist of the method:
as §1

Test [20] has as its system RARb:RXRa (NR concentration 270 nM, RXRa partner concentration 90 nM). A digest of the protocol:
as §1

Regarding CCGACTGGGGCATAAGGTTACCGTAAGCCAGCCC, the PBM binding z-score in [1] is 0.834; in [2] it was 0.933; in test [3], -0.596; in test [4], 0.83; in test [5], -1.46; in [6] it was 2.03. Also, the PBM binding z-score amounted to 2.33 in [7]; 3.5 in test [8]; 1.26 in [9]; 3.13 in [10]; 3.14 in test [11]; 3.4 in [12]. Besides, the PBM binding z-score in test [13] was -0.802; in test [14], -1.39; in test [15], 0.271; in [16] it was 0.55; in test [17], -0.911; in [18], 1.66. Also, the values for the PBM binding z-score in test [19] and in [20] were -0.61 and 1.98, respectively.

As to GCTTGTAGATCAAGGTTAAGAAAGACTAAGCTAA, the PBM binding z-score is 0.0354 in test [1]; 0.884 in test [2]; -0.55 in test [3]; 0.55 in test [4]; -0.627 in [5]; 1.56 in test [6]. In addition, the PBM binding z-score is 1.01 in test [7]; 2.05 in [8]; 0.29 in test [9]; 1.56 in test [10]; 0.698 in test [11]; 1.3 in [12]. Further, the PBM binding z-score was -0.233 in test [13]; 0.273 in [14]; 0.452 in test [15]; 0.314 in test [16]; -0.212 in [17]; 0.726 in [18]. Also, the PBM binding z-score in [19] was -0.0899; in test [20] it was 0.759.

Turning to TCATATAGGTAAAGCTGAAAGTCGAACGATATGA, the PBM binding z-score in test [1] is 0.358; in test [2], 0.331; in test [3], -0.286; in test [4] it was 0.366; in test [5], -0.268; in test [6], 0.995. For the same sequence, the PBM binding z-score amounted to 0.806 in [7]; 1.97 in test [8]; 3.45 in test [9]; 2.72 in test [10]; 3.57 in [11]; 2.35 in test [12]. Further, the PBM binding z-score in [13] was 0.591; in [14], 1.09; in test [15] it was -0.748; in test [16], 0.2; in test [17] it was -0.49; in [18], 0.193. The PBM binding z-score in test [19] was -0.464; in test [20] it was 0.205.

Take ATACCGAGGTGATCGTGAGGTCGTTGATACTAAC: the PBM binding z-score in test [1] was 1.95; in test [2], 1.69; in [3], 0.52; in test [4], 1.59; in [5] it was -0.183; in test [6], 1.83. Moreover, the PBM binding z-score in [7] is 0.57; in test [8], 0.574; in test [9], -0.146; in test [10], 0.356; in [11], 0.567; in [12] it was 1.31. The PBM binding z-score in [13] turned out to be 0.104; in test [14], 1; in [15], 0.847; in test [16], 3.62; in test [17], 1.35; in test [18] it was 2.39. The PBM binding z-score was -0.522 in test [19] and 1.4 in test [20].

In the case of TAGCCTAGGTCATGCGGGCCAGTAAAGTGTCGGC, the PBM binding z-score in [1] is 3.65; in test [2], 3.17; in test [3] it was -0.0418; in test [4] it was 1.66; in test [5] it was -0.608; in test [6] it was 3.69. Also, the PBM binding z-score in test [7] is 2.07; in test [8] it was 2.27; in test [9] it was -0.0823; in [10], 1.37; in test [11], 1.41; in test [12], 2.75. Also, the PBM binding z-score in test [13] was 0.246; in test [14], -0.0156; in [15] it was 0.811; in test [16] it was 1.51; in test [17] it was -0.33; in test [18], 2.44. Moreover, the PBM binding z-score in test [19] is -0.385; in test [20] it was 3.78.

On to CATACAGGGTCTGCTAGGCCAGAGTAGGGACGGC, for which the PBM binding z-score was -0.237 in test [1]; -0.31 in [2]; -0.443 in test [3]; -0.834 in test [4]; -0.599 in [5]; -0.452 in test [6]. Further, the PBM binding z-score in test [7] is 0.152; in [8], -0.899; in test [9], -0.808; in test [10], -0.386; in [11] it was -0.963; in test [12] it was -0.162. Besides, the PBM binding z-score in [13] is -0.142; in [14], -0.562; in [15], 0.266; in test [16] it was -0.649; in test [17], -0.0998; in test [18], -0.482. The PBM binding z-score in test [19] is 0.212; in test [20], 0.183.

With GTACCAAGGCGAATAGGTCGTTGATGAGTAGGCG, the PBM binding z-score in test [1] is -0.145; in test [2], -0.392; in [3] it was -0.286; in test [4], -0.382; in test [5], -0.895; in test [6], 0.351. Also, the PBM binding z-score in [7] is 0.461; in test [8], -0.0926; in test [9] it was -0.512; in test [10] it was -0.516; in test [11], -0.264; in test [12], -0.208. Also, the PBM binding z-score in test [13] was -0.611; in test [14], -1.17; in test [15] it was -0.305; in [16] it was -0.106; in test [17], -0.0295; in [18] it was 0.507. For the same sequence, the PBM binding z-score in [19] is -0.623; in [20] it was 0.291.
